For 40 compounds, Percent Effect results are on record in ChEMBL document CHEMBL3988442, “University of Dundee, Small-Polar-MMV Screening Library” (2021).

The test deals with T1, Aspartate--tRNA(Asp/Asn) ligase (Mycobacterium tuberculosis (strain ATCC 25618 / H37Rv)) (UniProt P9WFW3).
T1 sequence (whole entry): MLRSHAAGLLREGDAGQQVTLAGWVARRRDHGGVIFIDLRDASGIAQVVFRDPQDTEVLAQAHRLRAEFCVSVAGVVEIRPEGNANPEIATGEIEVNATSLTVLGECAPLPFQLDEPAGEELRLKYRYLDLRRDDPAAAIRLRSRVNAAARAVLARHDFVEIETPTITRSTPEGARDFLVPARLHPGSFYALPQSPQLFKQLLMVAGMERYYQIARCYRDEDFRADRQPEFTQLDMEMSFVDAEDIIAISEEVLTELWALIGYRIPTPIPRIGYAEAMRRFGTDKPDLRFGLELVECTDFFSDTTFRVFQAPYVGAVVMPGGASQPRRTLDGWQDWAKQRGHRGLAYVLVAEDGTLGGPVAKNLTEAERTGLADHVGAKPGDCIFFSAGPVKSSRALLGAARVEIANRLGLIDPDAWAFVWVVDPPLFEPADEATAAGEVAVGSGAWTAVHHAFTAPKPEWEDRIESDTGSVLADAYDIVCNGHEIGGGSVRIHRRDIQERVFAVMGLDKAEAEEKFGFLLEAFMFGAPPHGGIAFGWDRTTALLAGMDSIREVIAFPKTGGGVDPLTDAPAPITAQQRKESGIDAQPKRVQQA
The experiment in a line: Assay for Asp RNA synthetase-1 from Mycobacterium tuberculosis. The test is classed as functional. Set-up: scale not given: in the data most compounds retested in dose-response had high values. The note with it: 30 µM.
As to `Cn1c(Cn2ccnc2)nnc1C1CCN(Cc2cccnc2N)CC1`, the Percent Effect was -2.34%.
Then `COc1ccc(C2(NC(=O)CCn3cncn3)CCCCC2)cc1`, with -7.19%.
Then `CN(CCO)C[C@@H]1CN(C(=O)c2c(F)cccc2Cl)C[C@@H]1CO`, with 2.26%; and `COc1ccc(CN2C[C@@H](OCc3csc(C)n3)[C@H]3COC[C@H]32)cc1`, with -1.16%; and `CC(C)c1ncc(CN2CCCC(CO)C2)cn1` (stereo not given), with 0.491%.
Turning to `CCc1noc(C)c1C(=O)N1CCCC1c1c(C)nn(C)c1OC` (stereo not given), the Percent Effect was -3.25%.
As for `Cc1ccc(NC(=O)C2CSCN2C(=O)c2cnn(C)c2)c(C)c1` (stereo not given), the Percent Effect was 0.456%.
Then `O=C(c1ccc2c(c1)OCO2)N1CCN(c2cnccn2)CC1`, with -4.12%; and `Cc1nc(CN2CCCC2c2ccsc2)nc2ccccc12` (stereo not given), with -2.75%; and `Cc1[nH]ncc1C(=O)N1CCCC(n2cncn2)C1` (stereo not given), with 1.7%.
Then `c1coc(-c2nnc(CN3CCOC(Cn4cccn4)C3)o2)c1` (stereo not given), with -4.34%; and `CNc1nc(CNC(=O)Nc2ccccc2-c2noc(C)n2)cs1`, with -2.92%; and `Cc1ccccc1CSc1nc(N)cc(N2C[C@H](O)[C@@H](N(C)C)C2)n1`, with 3.57%.
Consider `CCc1nnc2n1CC(CNCc1ccncc1)CC2` (stereo not given), for which the Percent Effect was -3.51%.
Then `O=C(O)c1cc2c(nc1O)CC(c1cccc(Cl)c1)CC2=O` (stereo not given), with 0.494%; and `Cc1nnc(CN2CCN(CC(O)c3cccc(F)c3)CC2)n1C` (stereo not given), with -0.288%.
Then `CC(=O)N1CCCn2nc(CNS(=O)(=O)c3cc(C)cs3)cc2C1`, with 1.67%.
Consider `Cc1nccn1CC1CCCN1S(=O)(=O)Cc1ccccc1F` (stereo not given), for which the Percent Effect was found to be 1.06%.
For the compound `COc1cc(CNCc2ccnc(N3CCOCC3)c2)cc(Cl)c1OC`, the Percent Effect is 6.73%.
Then `Cc1nc(O)c2nnn(C[C@H]3CCCN3C(=O)CCC3CCCC3)c2n1`, with 2.01%; and `Cc1ccc(NC(=O)N2CCN(Cc3noc(C4CC4)n3)CC2)cc1`, with -2.14%.
In the case of `N#CCCN(C(=O)CN1CCCC1Cc1ccccc1)c1ccccc1` (stereo not given), the Percent Effect is 2.91%.
Turning to `O=C(c1cc(=O)[nH]c(=O)[nH]1)N1CCCCC1c1nc2cc(F)ccc2[nH]1` (stereo not given), the Percent Effect is -0.139%.
Then `CCn1nc2c(cc1=O)CN(Cc1nc3ccccc3c(=O)[nH]1)CC2`, with -3.91%.
Then `NCc1cnn(-c2ccccc2C(=O)NCCCn2ccnc2)c1`, with 0.581%.
In the case of `CCN1CC2(CC1=O)CN(Cc1ccco1)CCN(C(=O)N(C)C)C2` (stereo not given), the Percent Effect was -2.71%.
In the case of `COc1cc(C)c(S(=O)(=O)NCc2cccnc2N(C)C)c(C)c1` it was 2.73%.
In the case of `CCC1=N[C@@]2(CC[C@@H]3CN(C(=O)NCc4ccccc4)C[C@@H]32)C(=O)N1` it was 1.75%; in that of `CC1CCN(CCNC(=O)c2ccccc2N2CCOCC2)CC1`, 2.6%.
In the case of `COCCN1CCN(Cc2noc(C3CC3)n2)CC1C` (stereo not given) it was -6.85%; in that of `CC1c2ncc(CN3CCN(C)CC3)n2CCN1Cc1cccnc1` (stereo not given), 1.75%.
With `Cc1nnc(CCNC2CCN(c3ncnc4c(C)csc34)CC2)s1`, the Percent Effect came to 0.208%.
In the case of `CN(C)C(=O)N1Cc2nnn(C)c2C(COCC2CC2)C1` (stereo not given) it was 3.51%; in that of `COCCN1CCN(C(=O)c2cc(C(C)C)on2)[C@H]2CS(=O)(=O)C[C@H]21`, -3.12%.
With `O=C1CCc2cc(-c3csc(CCN4CCCC4=O)n3)ccc2N1`, the Percent Effect is -0.577%.
On to `O=C(Cn1nc(-c2ccc(F)cc2)oc1=O)NCc1ccc(F)cc1`, for which the Percent Effect is -2.48%.
Then `CCn1ncc2c1C(COCC1CC1)CN(C(=O)c1cccs1)C2` (stereo not given), with -1.73%.
Then `Cc1ccc(N2CC3(CCN(c4nccs4)C3)C2)nn1`, with -3.76%; and `COCCC(=O)N1CCC2(COCc3cnc(N4CCOCC4)nc32)C1` (stereo not given), with 1.66%; and `Cc1cc(NC(=O)NCCc2cccs2)n(C)n1`, with 1.39%.
